The structures appear in SMILES notation. The campaign covered roughly 220,000 compounds. About 5,700 (2.6%) were called active. A call without a number means that no potency is given here. Another 18% or so got no clear call; they are omitted. Calls follow the shape of the dose curve; as a rule, active = well fitted inhibition curve with a large enough effect; inconclusive = small, poorly fitted or top-dose-only effect; inactive = no such curve, though single readings can be large or run the other way. This excerpt belongs to a sample that is enriched for actives.
Potency is read from the fitted curve at half-maximal effect.

Lysine-specific demethylase 5B (Homo sapiens), sequence (Q9UGL1 whole entry, looked up): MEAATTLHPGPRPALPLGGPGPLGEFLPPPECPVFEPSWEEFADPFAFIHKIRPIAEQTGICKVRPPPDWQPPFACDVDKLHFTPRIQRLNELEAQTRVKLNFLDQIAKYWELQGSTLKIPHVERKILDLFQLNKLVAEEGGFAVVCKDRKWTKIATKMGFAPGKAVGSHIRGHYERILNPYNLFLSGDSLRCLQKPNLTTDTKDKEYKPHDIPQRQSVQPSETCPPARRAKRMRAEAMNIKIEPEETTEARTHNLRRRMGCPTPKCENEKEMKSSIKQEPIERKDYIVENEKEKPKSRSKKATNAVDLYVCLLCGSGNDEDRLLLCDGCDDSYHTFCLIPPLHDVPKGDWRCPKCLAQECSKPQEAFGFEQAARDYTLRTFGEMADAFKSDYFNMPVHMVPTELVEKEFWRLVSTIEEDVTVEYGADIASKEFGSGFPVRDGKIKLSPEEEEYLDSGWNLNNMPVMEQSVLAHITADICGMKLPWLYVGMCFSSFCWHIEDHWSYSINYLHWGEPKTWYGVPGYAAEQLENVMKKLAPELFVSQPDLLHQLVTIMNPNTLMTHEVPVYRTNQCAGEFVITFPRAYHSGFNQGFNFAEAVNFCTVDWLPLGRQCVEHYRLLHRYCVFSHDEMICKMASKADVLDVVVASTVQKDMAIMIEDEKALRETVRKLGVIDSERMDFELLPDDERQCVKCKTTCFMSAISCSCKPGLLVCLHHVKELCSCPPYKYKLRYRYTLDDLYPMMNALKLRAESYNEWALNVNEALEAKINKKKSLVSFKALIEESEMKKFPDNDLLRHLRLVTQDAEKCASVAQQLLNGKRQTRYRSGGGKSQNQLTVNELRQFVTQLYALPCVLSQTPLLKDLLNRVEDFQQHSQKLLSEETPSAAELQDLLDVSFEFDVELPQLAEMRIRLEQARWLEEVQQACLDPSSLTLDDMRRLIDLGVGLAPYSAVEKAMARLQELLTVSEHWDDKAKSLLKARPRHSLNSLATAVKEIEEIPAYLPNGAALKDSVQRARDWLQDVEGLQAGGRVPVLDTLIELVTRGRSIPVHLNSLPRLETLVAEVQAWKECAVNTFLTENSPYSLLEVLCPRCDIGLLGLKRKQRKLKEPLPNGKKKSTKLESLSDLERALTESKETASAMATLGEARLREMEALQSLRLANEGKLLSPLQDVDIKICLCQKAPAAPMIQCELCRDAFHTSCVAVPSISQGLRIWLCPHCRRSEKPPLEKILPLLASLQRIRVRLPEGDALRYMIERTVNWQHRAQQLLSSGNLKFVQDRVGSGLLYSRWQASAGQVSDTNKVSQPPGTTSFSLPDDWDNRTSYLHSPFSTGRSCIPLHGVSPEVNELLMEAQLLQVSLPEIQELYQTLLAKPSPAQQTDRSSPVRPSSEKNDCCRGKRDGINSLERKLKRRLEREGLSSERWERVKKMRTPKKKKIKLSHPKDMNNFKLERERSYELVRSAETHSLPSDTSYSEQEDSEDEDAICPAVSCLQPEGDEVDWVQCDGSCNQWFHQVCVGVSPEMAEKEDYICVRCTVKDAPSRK

The experiment has as its target Lysine-specific demethylase 5B (Homo sapiens) (UniProt Q9UGL1). Description: Primary screen for KDM5B Histone Demethylases FDH-coupled qHTS. Also: nearly all actives have a fitted effect of over 70% in size. To be noted: FDH-coupled NADH fluorescence (FDH is formaldehyde dehydrogenase); series mostly up to 57.7 µM. The method in brief: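 qHTS format, multiple compound concentrations. Buffer 50 mM HEPES pH 7.5/0.01% Tween-20; 200 nM KDM5BΔAP final; 10 min compound preincubation; substrate-mix levels 12.5 µM peptide, 25 µM α-KG, 0.25 mM NAD⁺; 30 min RT; ΔRFU.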
On the technique in general: In qHTS, concentration-response curves come from the screen itself.
`CN(C)c1ccc(C(=O)/C=C/c2ccncc2)cc1`: the Potency entry was “inactive”.
With `CCCS(=O)(=O)N1CCC(Nc2nccnc2OCC)CC1` the figure was 15.8 µM (active).
The result for `Cc1ccc(OCc2nc3ccc(F)cc3[nH]2)cc1` reads “inactive”; that for `Cc1cc(Br)c(S(=O)(=O)NCCO)cc1C`, “inactive”.
The result for `COc1ccccc1-c1cn(C)c(=O)n2cc(COc3ccc(C(=O)O)cc3)nc12` reads “inactive”.
`Cc1ccc(C)c(C(NC(=O)c2ccccc2C)c2cccnc2)c1` (stereo not given): the Potency entry was “inactive”.
In the case of `COC(=O)[C@@H]1Cc2c([nH]c3ccccc23)[C@H]2C[C@@H](NCCN3CCOCC3)C[C@@H](c3ccccc3F)N21`, the Potency is 17.8 µM (active).
With `O=C(NC1CCCN(c2cc(-c3ccc(Cl)cc3)[nH]n2)C1)c1ccncc1` (stereo not given) the entry was “inactive”; with `COc1ccc(S(=O)(=O)N2CCC(C)CC2)c2cccnc12`, “inactive”; with `O=C(NC1CCCN(c2cc(-c3ccc(F)cc3)[nH]n2)C1)c1ccc(Br)cc1` (stereo not given), “inactive”.
Consider `O=C(c1ccccc1)c1ccc(C(=O)N2CCN(c3ccccc3)CC2)cc1`, for which the Potency result is “inactive”.
`Cn1cc(C(=O)N2CCN(C(=O)Cc3ccccc3)CC2)c2ccccc21`: the Potency result was “inactive”.
Regarding `CSc1ccccc1NC(=O)c1ccc(C)c(C)c1`, the Potency result is “inactive”.
The result for `Cc1ccc(CNC(=O)c2nn(C)c(=O)c3ccccc23)cc1` reads “inactive”; that for `O=C1Nc2ccc(Br)cc2C(=O)N2CCN(C(=O)C3CCCCC3)C[C@H]12`, “inactive”.
The result for `O=C(/C=C/c1ccc(Cl)cc1Cl)Nc1ccc(-c2ccccc2)cc1` reads “inactive”; that for `Cc1nn2c(c1-c1ccccc1-c1ccccc1)N(CC1CC1)CCC2`, 28.2 µM (active); that for `CC(C)(C)C(=O)Cn1ccn2nc3c(c2c1=O)CCCC3`, “inactive”.
As to `COc1cccc(-c2noc(CC3CCN(C(=O)c4ccc(F)cc4)CC3)n2)c1`, the Potency result was “inactive”.
The result for `NC(Cc1ccccc1)(Cc1ccccc1)C(=O)O` reads “inactive”.
The result for `COc1cc(C(=O)OC2CCCCC2=O)ccc1OCc1ccccc1Cl` (stereo not given) reads “inactive”; that for `Cc1ccc(-n2nnnc2CNC(=O)c2ccccc2C)cc1C`, “inactive”; that for `O=C(c1cc(Cl)cc(Cl)c1)N1CCN(C(=O)c2cc(Cl)ccc2F)CC1`, “inactive”.
With `CC1(c2cccnc2)N(Cc2ccccc2)C(=O)OC12CCN(C(=O)c1cccc(Cl)c1)CC2` (stereo not given) the entry was “inactive”; with `Cc1cnc(CCNC(=O)Nc2ccccc2F)n1C1CCC1`, “inactive”; with `CC(=O)c1ccc(NC(=O)COC(=O)C2CCN(c3ccc(C(F)(F)F)cn3)CC2)cc1`, “inactive”.
In the case of `O=C(c1ccccc1F)N1CCC(c2nn(-c3ccc(Cl)cc3)c(=O)[nH]2)CC1`, the Potency entry was “inactive”.
The result for `COc1ccc(C(=O)NCc2nnc3ccc(-c4ccc(C)cc4)nn23)cc1F` reads 28.2 µM (active).
For the compound `CNc1c(NC(=O)Cc2ccc(OC)c(OC)c2)c(=O)oc2ccccc12`, the Potency entry was “inactive”.
Turning to `O=C1CCC/C(=N/NC(=O)c2cc(-c3ccncc3)nc3ccccc23)C1`, the Potency entry was “inactive”.
The result for `CCOC(=O)c1ccc(NC(=O)CCn2ccn3nc4c(c3c2=O)CCCC4)cc1` reads “inactive”; that for `Cc1ccc2nc(C3CCCN(Cc4ccc(C#N)cc4)C3)[nH]c(=O)c2c1` (stereo not given), “inactive”; that for `CC(C)NC(=O)C1(CCO)CCN(c2ncccn2)C1` (stereo not given), 31.6 µM (active).
With `C=CCNC(=O)c1cn2c(n1)CN([S+](C)(=O)[O-])CC2` the entry was “inactive”.
With `c1cncc(CNc2cc(-c3cnc4ccccc4n3)c3cc[nH]c3n2)c1` the entry was “inactive”; with `Cc1ccc(NC(=O)c2ccoc2)cc1I`, “inactive”; with `O=C(c1cccnc1)N1CCN(c2cc(-c3ccccc3)[nH]n2)CC1`, “inactive”.
Turning to `Cc1ccc(-n2c(SC(C)C(=O)c3ccc(F)c(F)c3)nnc2N2CCOCC2)cc1` (stereo not given), the Potency result is “inactive”.
The result for `O=C(Nc1ccc(Cl)cc1)c1nc2c(o1)CCN(Cc1ccsc1)CC2` reads 31.6 µM (active).
For the compound `Cc1ccc(C(=O)c2ccccc2C(=O)OCc2c(Cl)cccc2Cl)cc1`, the Potency result is “inactive”.
The result for `CC(C)c1nc2c(c(-c3ccc(Cl)cc3)n1)CN(C(=O)c1ccccc1)CC2` reads “inactive”; that for `COc1ccc(-c2ncc3c(n2)OCCN(Cc2ccccc2)C3=O)cn1`, 28.2 µM (active); that for `CNc1ncc(C(=O)N[C@@H]2COCC[C@@H]2OCc2c(C)noc2C)cn1`, 28.2 µM (active).
The result for `CCCOCCCNC(=O)c1c(C)noc1-c1cc(OC)c(OC)c(OC)c1` reads 28.2 µM (active); that for `CN(C)C[C@@H]1CN(c2ccncn2)C[C@H]1NC(=O)c1cc(C2CC2)[nH]n1`, “inactive”.
Consider `CNC(=O)CCN(C)c1nccc(-c2ccc(C)nc2C)n1`, for which the Potency is 25.1 µM (active).
The result for `Cc1ccc2nc(NC(C)(C)CO)nc(-c3ccccc3)c2c1` reads “inactive”.
With `Cc1ccc(C(=O)N2C[C@@H](COc3ccccc3)[C@H](C(N)=O)C2)cc1` the entry was “inactive”.
As for `CN=c1scc(-c2cccs2)n1/N=C/c1cccs1`, the Potency result was “inactive”.
With `Cc1ccc(NC(=O)Nc2ccc3nc(N4CCOCC4)cc(C)c3c2)cc1` the entry was “inactive”.
The result for `Cc1noc(-c2ccccc2NC(=O)C2CC(=O)N(c3cccc(C(F)(F)F)c3)C2)n1` (stereo not given) reads “inactive”; that for `COc1ccc(NC(=O)c2cc3c(N(C)Cc4ccccc4)nc(C)cn3n2)cc1F`, 17.8 µM (active); that for `CN(C)C(=O)c1cccnc1OC1CCN(C(=O)Cc2ccc(Cl)cc2)C1` (stereo not given), “inactive”.
With `Cc1nn(-c2ncnc3nc[nH]c23)c2c1C(c1ccc(F)cc1F)CC(=O)N2` (stereo not given) the entry was “inactive”.
Consider `Cc1ccc(CNC(=O)c2cccc3cccnc23)cc1`, for which the Potency entry is “inactive”.
The result for `CC(C)c1ccc(/C=C(/C#N)c2nc3ccccc3[nH]2)cc1` reads “inactive”; that for `O=c1oc2ccccc2c2nc(-c3ccccc3)c(-c3ccccc3)nc12`, “inactive”.
With `COc1ccccc1CC(=O)N1CCc2c(nc3cc(-c4ccccc4Cl)[nH]n3c2=O)C1` the entry was “inactive”; with `N#Cc1cccc(Cn2c(=O)c3c(ncn3C3CCCC3)n(Cc3ccccc3)c2=O)c1`, “inactive”.
With `Cc1n[nH]c(C)c1CCC(=O)N[C@@H]1CN(S(C)(=O)=O)C[C@H]1CN(C)C` the entry was “inactive”; with `O=C(Cn1nc2c(cc1=O)CCCC2)Nc1cc(C(F)(F)F)ccc1Cl`, “inactive”; with `Cc1cc(CNC(=O)c2ccc(-c3ccccc3Cl)o2)n(C)n1`, 20 µM (active).
As for `CC(C)(C)C(=O)N1CC[C@@H](CC(=O)O)[C@@H](CCN2CCN(c3cccc(C(F)(F)F)c3)CC2)C1`, the Potency result was “inactive”.
The result for `CC(=O)Nc1ccc(SC2CCCCCC2=O)cc1` (stereo not given) reads “inactive”.
On to `O=C(CCn1cncn1)N1CCc2[nH]nc(-c3cccc4ccccc34)c2C1`, for which the Potency entry is “inactive”.

These data come from PubChem BioAssay AID1347165 (National Center for Advancing Translational Sciences (NCATS), 2019).
